This is a sample that favours compounds with a hit; in the whole collection about 1% have one here.
RXFP1 antagonist – RXFP1 (human) relaxin receptor antagonism; Q9HBX9; HEK293-RXFP1, relaxin-stimulated cAMP HTRF, 30 min; hits give low values; activity change, negative = inhibition, % at 57.5 µM; 350,000 compounds, 0.59% hits; AID 1259400;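 active = activity change of -60% or lower, but not beyond a set lower limit; inconclusive = change between -60% and -40%, or beyond the set limit; inactive = change above -40%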; also: % is scaled to controls: 0 for no effect and ±100 for the full control effect
Target sequence (Q9HBX9 whole entry, looked up): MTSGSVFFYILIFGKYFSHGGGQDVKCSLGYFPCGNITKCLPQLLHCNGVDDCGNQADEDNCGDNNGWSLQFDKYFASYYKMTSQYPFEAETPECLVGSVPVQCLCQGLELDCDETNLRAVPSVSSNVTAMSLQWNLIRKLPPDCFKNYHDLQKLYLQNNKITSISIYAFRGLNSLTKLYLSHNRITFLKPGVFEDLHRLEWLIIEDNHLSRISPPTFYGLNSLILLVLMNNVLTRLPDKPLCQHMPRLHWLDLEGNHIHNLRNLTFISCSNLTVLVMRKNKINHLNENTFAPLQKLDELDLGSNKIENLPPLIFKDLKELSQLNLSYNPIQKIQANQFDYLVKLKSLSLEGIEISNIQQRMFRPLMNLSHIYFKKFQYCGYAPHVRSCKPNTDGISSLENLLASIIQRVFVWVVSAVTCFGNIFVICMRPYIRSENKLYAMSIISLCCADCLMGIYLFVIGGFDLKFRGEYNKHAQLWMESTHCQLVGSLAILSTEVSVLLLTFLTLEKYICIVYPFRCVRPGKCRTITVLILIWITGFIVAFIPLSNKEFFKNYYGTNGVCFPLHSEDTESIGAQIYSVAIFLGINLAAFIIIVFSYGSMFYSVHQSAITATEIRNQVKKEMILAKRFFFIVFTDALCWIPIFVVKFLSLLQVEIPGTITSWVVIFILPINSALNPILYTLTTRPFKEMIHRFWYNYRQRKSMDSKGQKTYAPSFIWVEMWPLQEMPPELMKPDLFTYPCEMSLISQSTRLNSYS
gsp antag – antagonists of gsp mutant (McCune-Albright syndrome); gsp-mutant cells, cAMP HTRF, 30 min; Potency, µM (highest dose often 76.9 µM), without a hit: top-dose activity change, negative = inhibition, hits mostly inhibitors; 340,000 compounds, 0.4% hits; AID 624288; calls by dose curve; cell line not stated here;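 also: intracellular cAMP measured with PDE inhibitor Ro 20-1724 present during compound exposure; potency is read from the fitted curve at half-maximal effect; % is scaled to controls: 0 for no effect and ±100 for the full control effect; nearly all actives have a fitted effect of over 65% in size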
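HTRF cAMP measurement after 30 min RT detection following 30 min, 37C compound treatment alongside […] (added as 300 uM solution) in G418-selected cells seeded at 2000/well and grown 16–24 h.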
TSHR antag – blocks TSH signaling through the human TSH receptor | P16473 | TSHR-expressing cells, TSH-stimulated cAMP HTRF, 2 h; hits give low values | activity change, negative = inhibition, % at 11.5 µM | 330,000 compounds, 0.2% hits | AID 504810;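 active = activity change below a set negative limit, meaning inhibition stronger than a set level, cut at about -70% in these data; inconclusive = activity change between two set negative limits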; also: % is scaled to controls: 0 for no effect and ±100 for the full control effect
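Cell-based HTRF cAMP assay; TSHR cells + compound, TSH EC80 (4nM final), 2 h, 37 deg C. Lysis with anti-cAMP cryptate and cAMP-d2, 30 min RT, read 665/620 nm.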
gsp ag – activates gsp, the McCune-Albright syndrome mutation; gsp mutant cells, cAMP HTRF, 30 min; AID 624287; 340,000 compounds, 0.13% hits; Potency, µM (top dose mostly 76.9 µM), without a hit: top-dose activation (cAMP increase), hits mostly activators; active = well fitted activation curve with a large enough effect; inconclusive = small, poorly fitted or top-dose-only effect, or another doubt; inactive = no such curve, though single readings can be large or run the other way; cell line not stated here;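 also: phosphodiesterase inhibitor Ro 20-1724 added with compounds to block cAMP breakdown; potency is read from the fitted curve at half-maximal effect; nearly all actives have a fitted effect of over 60% in size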
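Cells in DMEM/10% FBS with G418 were pretreated with compounds in DMSO plus […] (300 uM stock) for 30 min at 37C. cAMP was measured by HTRF (cAMP-d2 plus anti-cAMP antibody-K) after 30 min at room temperature.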
RXFP1 agonist – RXFP1 (human) receptor agonism; Q9HBX9; HEK293T-RXFP1 cAMP TR-FRET, 30 min; response scale: percent of porcine relaxin response, buffer zero; Potency, µM (doses to about 57.5 µM), inactives show at the highest dose activation, most hits filed as activators; 370,000 compounds, 0.3% hits; AID 2676; active = well fitted activation curve with a large enough effect; inconclusive = small, poorly fitted or top-dose-only effect; also: potency is read from the fitted curve at half-maximal effect; % is scaled to controls: 0 for no effect and ±100 for the full control effect; nearly all actives have a fitted effect of over 60% in size
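Agonist response is measured as cAMP accumulation in an RXFP1-transfected HEK293T line under PDE4 inhibition. Values are scaled between buffer-only and 29 nM porcine relaxin, and EC50s come from standard Hill equation fits.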
* marks the source's active call; other numbers are inactive results; ? = inconclusive; · = not tested or not shown; [ ] = dose if it differs, or a comment.

SMILES	RXFP1 antagonist	gsp antag	TSHR antag	gsp ag	RXFP1 agonist
CC(=O)c1ccc(NC(=O)COc2ccccc2-c2nc(-c3ccc(C)cc3)no2)cc1	-4.5	·	·	·	-2.9%
Cc1ccc(F)cc1NC(=O)N1CCN(c2ccnc3cc(Cl)ccc23)CC1	-10.5	35.5µM*	-4.7	-0.8%	0.1%
CCc1ccc(CN2CCc3nc(Nc4ccccc4)ncc3C2)cc1	-65.2*	·	·	·	1.9%
CCN(CC)S(=O)(=O)c1nnc(NC(=O)c2ccccc2Cl)s1	-18.6	·	·	·	0.2%
CCN(CC(=O)Nc1ccccc1C(F)(F)F)C(=O)CN1C(=O)NC(C)(c2ccccc2)C1=O (stereo not drawn)	3.0	-2.9%	-3.3	26.1%	-0.1%
O=C1C2C3C=CC(CO)(O3)C2C(=O)N1c1ccccc1-c1ccccc1 (stereo not drawn)	-11.1	5.0%	-73.2*	10.7%	1.0%
N=c1c2c(-c3ccccc3)c(-c3ccccc3)n(Cc3ccco3)c2ncn1Cc1ccco1	-102.3*	3.8%	-14.2	5.0%	2.1%
COC(=O)c1c(C)nsc1NC(=O)Oc1ccccc1	15.2	8.0%	3.1	4.47µM*	2.9%
O=C(CN1C(=O)COc2ccc(S(=O)(=O)N3CCOCC3)cc21)N1CCN(c2ccccc2F)CC1	·	·	·	·	4.2%
COc1ccccc1-c1csc(N2CCC(C(N)=O)CC2)n1	·	·	-14.0	·	·
Cc1c(C(=O)Nc2cccc(Cl)c2)c2ccccn2c1CCc1ccncc1	38.0	28.2µM*	-23.6	-9.1%[15.4 µM]	4.7%
O=[N+]([O-])c1cccc(Nc2nc(Cl)nc(Cl)n2)c1	-10.5	3.8%	20.0	-6.4%[15.4 µM]	-1.0%
Cc1ccc(OCc2cc(C(=O)N(C)CCc3nc4ccccc4[nH]3)no2)cc1C	-3.1	35.5µM*	26.5	1.5%	-0.5%
COc1cc(S(N)(=O)=O)cc(C(=O)O)c1OC	-7.2	·	·	·	·
O=C(CCN1C(=O)/C(=C/c2ccccc2F)SC1=S)Nc1cccnc1	-8.1	?	4.6	-2.0%	1.8%
CCOC(=O)CSc1nc2ccccc2c(=O)n1CCc1ccc(OC)c(OC)c1	0.5	·	·	·	1.6%
CCN(CCNC(=O)c1ccc(CSc2nc3ccncc3[nH]2)cc1)c1ccccc1	·	-6.1%	33.2	-233.3%	0.2%
COc1ccc(N(C)C(=O)c2cc(S(=O)(=O)N3CCc4ccccc43)cn2C)c(OC)c1	-2.4	·	·	·	-4.8%
O=Cc1ccc(N2CCCC2)c([N+](=O)[O-])c1	-18.9	-15.2%	-0.7	3.4%[15.4 µM]	3.1%
COc1ccccc1CN1CCC(CNC(=O)c2cnn(-c3ccc(Cl)cc3)c2C2CCN(C(=O)OC(C)(C)C)CC2)CC1	-61.1*	·	·	·	3.6%
N#C/C(=C\c1ccc(O)c([N+](=O)[O-])c1)c1nc2ccccc2s1	11.8	35.5µM*	?	-1.3%[15.4 µM]	1.6%
Cc1ccc(NC(=O)CCc2nnc3ccc(NCc4ccco4)nn23)nc1	37.0	8.1%	-96.4*	45.3%	11.9%
Cc1nn2c(NCCOCCO)c3c(nc2c1-c1ccccc1)CCCC3	-5.1	-11.7%	1.0	0.9%	-0.3%
Cc1ccc(NC(=O)C2CCCN(S(=O)(=O)c3cccc4cccnc34)C2)c(C)c1 (stereo not drawn)	-7.2	·	·	·	2.8%
COc1cc(/C=C(\C#N)c2nc3ccccc3s2)cc([N+](=O)[O-])c1O	-7.3	?	-71.0*	-1.1%[15.4 µM]	1.5%
SMILES	RXFP1 antagonist	gsp antag	TSHR antag	gsp ag	RXFP1 agonist
S=c1nc(-c2ccccc2)[nH]c2ccccc12	6.2	9.4%	-5.5	15.8µM*	?
C/C(=N\Nc1cc(C)nc(-c2ccccc2O)n1)c1ccccc1	-6.4	-8.5%	-48.4	-13.1%	-0.6%
CCCN(CCC)C(=O)C(CCC(=O)OCCCN1CCN(CCOC(=O)Cc2c(C)n(C(=O)c3ccc(Cl)cc3)c3ccc(OC)cc23)CC1)NC(=O)c1ccccc1 (stereo not drawn)	-25.0	·	·	·	·
O=C(Nc1nc(-c2cccs2)cs1)c1ccc([N+](=O)[O-])o1	2.8	35.5µM*	-17.5	9.1%	-1.8%
CC(C)(C)c1ccc2c(c1)C(=O)c1ccccc1C2=O	-4.1	-14.4%	-0.8	9.9%	0.7%
COc1ccc(Br)cc1/C=N/NC(=O)CN1CCCCC1	-0.6	6.3%	-121.8*	-23.7%	0.0%
CCc1ccc(-c2nc3ccc(Br)cc3c(C(=O)O)c2C)s1	-1.3	5.2%	-7.3	?	7.08µM*
c1ccc(CC(Nc2ccccn2)c2ccccc2)cc1 (stereo not drawn)	-60.2*	-2.4%	11.5	-4.1%[15.4 µM]	0.0%
CCN1C(=O)/C(=C\C(=O)c2cccs2)c2cc(Br)ccc21	-66.2*	-4.4%	-4.7	-20.2%	2.1%
CCN(CC)C(=O)c1c(-c2ccccc2)c(-c2ccccc2)nn(CC)c1=O	-7.1	·	·	·	1.6%
O=C1CCSC2(C(=O)N(Cc3ccc(F)cc3)c3ccccc32)N1c1ccccc1 (stereo not drawn)	-62.3*	·	·	·	-2.3%
N[C@H](C(=O)O)c1ccc(O)cc1	-12.6	·	·	·	·
COCCNc1c2c(nc3c(-c4ccccc4)c(C)nn13)CCCC2	-27.6	35.5µM*	-7.6	6.9%	-2.8%
O=C1N=c2ccccc2=C1c1sc(Nc2ccc(O)cc2)nc1O	-80.8*	-6.0%	-11.3	-6.3%[15.4 µM]	-2.4%
Nc1c(O)ccc2c1C(=O)c1ccccc1C2=O	-79.6*	25.1µM*	-22.5	-4.0%	-8.1%
O=C(NNC(=S)NC(=O)c1ccccc1Cl)c1cccc([N+](=O)[O-])c1	8.7	-4.0%	-8.5	8.5%[15.4 µM]	2.0%
COc1ccc(CNC(=O)C(C)n2ccc3cc(S(=O)(=O)N4CCCC4)ccc32)cc1OC (stereo not drawn)	-13.9	·	·	·	2.8%
CCn1c(=O)cc(SCC(=O)NCCCN2CCN(c3ccc(F)cc3)CC2)c2ccccc21	37.9	-6.5%	-2.5	22.4µM*	11.1%
O=C1CN(C(=O)c2ccc(S(=O)(=O)N3CCCCC3)cc2)C(c2ccc(F)cc2)c2cc(F)ccc2N1 (stereo not drawn)	-17.9	·	·	·	-3.0%
C[C@H](N)C(=O)N[C@@H](C)C(=O)NC1[C@H]2CN(c3nc4c(cc3F)c(=O)c(C(=O)O)cn4-c3ccc(F)cc3F)C[C@@H]12 (stereo partly drawn)	-4.9	·	·	·	·
COc1cccc(C2/C(=C(\O)c3ccc4c(c3)OCCO4)C(=O)C(=O)N2CCCN2CCOCC2)c1OC (stereo not drawn)	17.4	26.4%	-3.1	8.91µM*	28.4%
CC1=C(C(=O)Nc2ccc(C(=O)N3CCN(c4cccc(Cl)c4)CC3)cc2)SCCO1	3.8	?	-1.2	30.2%	0.7%
CC(=O)c1c(O)cc(O)cc1CC(=O)O	·	-7.3%	-8.5	·	0.3%
C(=N\Nc1nc2ccccc2[nH]1)/c1c[nH]c2ccccc12	-25.5	39.8µM*	-5.4	4.2%[15.4 µM]	0.0%
